# Results taken from PubChem BioAssay (NCATS).
# Results filed as inconclusive are left out. Activity calls are given as the source filed them. Unless noted, calls come from the whole dose curve; as a rule, active = well fitted curve in the direction sought with a large enough effect; inconclusive = small, poorly fitted or top-dose-only effect, or another doubt; inactive = no such curve, though single readings can be large; an effect the other way counts as inactive or inconclusive.
# Assays:
# [1] = target: Cytochrome P450 3A4 (Homo sapiens) (UniProt P08684); test: qHTS Assay for Inhibitors and Substrates of Cytochrome P450 3A4 (AID 884); note: nearly all actives have a fitted effect of over 50% in size; note: potency is the fitted concentration of half-maximal effect; for activity change, negative = inhibition: % is set by controls: 0 for no effect and ±100 for the full control effect
# Outline: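 Luminescent readout of luciferin produced by CYP3A4 (20 nM) dealkylation of Luciferin-PPXE, 25 uM (its KM). NADPH-driven reaction ran 60 min at RT after 10 min compound preincubation; data scaled to 57 uM ketoconazole as 100% inhibition.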
# [2] = Confirmation and Secondary Assay for Modulators of Hemoglobin Beta Chain Splicing at IVS2 654 locus (AID 910);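 note: HeLa cells stably carrying EGFP split by mutant beta-globin IVS2-654 intron; per-well total GFP intensity by laser scanning cytometry after 2-day treatment; % of control where 0% means no effect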
# Outline: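 Readout: per-well total peak green fluorescence (488 nm ex, 500–520 nm em) from objects 5–250 µm, reflecting correct splicing of an EGFP-654 reporter. Compounds were applied for 2 days at 37 °C to overnight-plated HeLa EGFP-654 cells; controls were DMSO and 500 nM IVS2-654 PNA.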
# [3] = Confirmation and Secondary Assay for Modulators of Hemoglobin Beta Chain Splicing at IVS2 705 locus (AID 930);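 note: HeLa cells stably expressing the EGFP-705 splicing reporter; GFP fluorescence per well restored by corrected splicing of the IVS2-705 intron in EGFP; % of control where 0% means no effect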
# Outline: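 Fluorescence gain (488 nm laser, 500-520 nm PMT) reflects restored correct splicing of a mutant IVS2-705 intron inside EGFP in stably transfected HeLa cells after 2-day compound treatment.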
# [4] = NCATS anti-infectives library activity on HEK293 viability as a counter-qHTS vs the C. elegans viability qHTS (AID 1745854); note: % is set by controls: 0 for no effect and ±100 for the full control effect
# Outline: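 CellTiter-Glo luminescence, read on a CCD imager, scored viability of HEK293 cells after 24 hr compound exposure at 37C. Library tested in several concentrations, 1:5 steps, up to 41.7 uM; digitonin served as control.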
# [5] = target: ATP-dependent 6-phosphofructokinase (Trypanosoma brucei brucei) (UniProt O15648); test: qHTS Assay to Find Inhibitors of T. brucei phosphofructokinase: hit validation (AID 492961);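 note: luminescence reports ADP formed as PFK phosphorylates fructose-6-phosphate with ATP; % is set by controls: 0 for no effect and ±100 for the full control effect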
# Outline: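 ADP-Glo luminescence read-out of ADP formed by 1.25 nM PFK from 0.1 mM ATP and 0.5 mM F6P (TEA pH 8.0, 45 min, RT). Compounds titrated; activity normalized to no-enzyme and full-enzyme controls.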
# [6] = qHTS profiling for inhibitors of Plasmodium falciparum proliferation (AID 504749);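 note: 0% = DMSO vehicle and full inhibition = artemisinin control; nearly all actives have a fitted effect of over 60% in size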; settings: P. falciparum in erythrocytes, SYBR Green DNA, 72 h, at 12.8 µM (top of the series)
# Outline: (§1)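 In a 72 h erythrocytic culture (37 C, humidified, 5% CO2) at 2.5% hematocrit and 0.3% starting parasitemia, compounds were tested; SYBR Green I in detergent lysis buffer stained parasite DNA overnight.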
# [7] = tested on: AS120; test: as above; settings: P. falciparum in erythrocytes, SYBR Green DNA, 72 h; series mostly up to 28.7 µM
# Outline: as §1
# [8] = tested on: ATS189; test: as above; settings: P. falciparum in erythrocytes, SYBR Green DNA, 72 h; series mostly up to 28.7 µM
# Outline: as §1
# [9] = tested on: CP191; test: as above; settings: P. falciparum in erythrocytes, SYBR Green DNA, 72 h; series mostly up to 28.7 µM
# Outline: as §1
# [10] = tested on: CP192; test: as above; settings: P. falciparum in erythrocytes, SYBR Green DNA, 72 h; series mostly up to 28.7 µM
# Outline: as §1
# [11] = tested on: CP203; test: as above; settings: P. falciparum in erythrocytes, SYBR Green DNA, 72 h; series mostly up to 28.7 µM
# Outline: as §1
# [12] = tested on: CP247; test: as above; settings: P. falciparum in erythrocytes, SYBR Green DNA, 72 h; series mostly up to 28.7 µM
# Outline: as §1
# [13] = tested on: CP291; test: as above; settings: P. falciparum in erythrocytes, SYBR Green DNA, 72 h; series mostly up to 28.7 µM
# Outline: as §1
# [14] = tested on: PC49; test: as above; settings: P. falciparum in erythrocytes, SYBR Green DNA, 72 h; series mostly up to 28.7 µM
# Outline: as §1
# [15] = tested on: TAB113; test: as above; settings: P. falciparum in erythrocytes, SYBR Green DNA, 72 h; series mostly up to 28.7 µM
# Outline: as §1
# [16] = tested on: W2; test: as above; settings: P. falciparum in erythrocytes, SYBR Green DNA, 72 h; series mostly up to 28.7 µM
# Outline: as §1
# [17] = qHTS Assay for Identification of Small Molecule Agonists for Hypoxia Response Element Signaling Pathway (AID 914; active = well fitted activation curve with a large enough effect in the signal ratio, with a control signal flat, not every such curve was filed as active; the % refers to the signal ratio; note: % of control where 0% means no effect); settings: ME-180 (cervical carcinoma) HRE-bla reporter, beta-lactamase ratio, CoCl2, 17 h; activation: active compounds read high
# Outline: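 A beta-lactamase reporter under hypoxia response element control in ME-180 cells served as the system. Compound titrations plus EC50 CoCl2 ran 17 h at 37 degrees Celsius; AC50 values were fitted from %Activity.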
# [18] = target: Cytochrome P450 2C9 (Homo sapiens) (UniProt P11712); test: qHTS Assay for Inhibitors and Substrates of Cytochrome P450 2C9 (AID 883); note: nearly all actives have a fitted effect of over 60% in size; note: potency is the fitted concentration of half-maximal effect; for activity change, negative = inhibition: % is set by controls: 0 for no effect and ±100 for the full control effect
# Outline: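 Luminescent read-out of deoxyluciferin hydroxylation, normalized to 57uM sulphaphenazole (AC100). Reaction: 10nM enzyme, 100uM Luciferin-H (equal to KM), 25mM KPO4, 10 min compound preincubation, then 60 min with NADPH regeneration, both at 37C.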
# [19] = target: Cytochrome P450 2D6 (Homo sapiens) (UniProt P10635); test: qHTS Assay for Inhibitors and Substrates of Cytochrome P450 2D6 (AID 891); note: potency is the fitted concentration of half-maximal effect; nearly all actives have a fitted effect of over 60% in size
# Outline: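 Luminescent read-out of luciferin formed by 5 nM human CYP2D6 demethylating 30 uM Luciferin-ME EGE (Km level) over 60 min at room temperature after NADPH regeneration addition. Data normalized to full inhibition by 1.43 uM quinidine.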
# [20] = target: Cytochrome P450 2C19 (Homo sapiens) (UniProt P33261); test: qHTS Assay for Inhibitors and Substrates of Cytochrome P450 2C19 (AID 899); note: nearly all actives have a fitted effect of over 60% in size; note: potency is the fitted concentration of half-maximal effect
# Outline: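 Luminescence readout of luciferin formed from 10uM Luciferin-H EGE (KM level) by 5 nM CYP2C19 in 50mM KPO4. 60 min NADPH-driven reaction at 37C after 10 min compound preincubation; data scaled to 57uM ketoconazole inhibition.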
# Sequence of Cytochrome P450 2D6 (Homo sapiens) (P10635 whole entry, looked up): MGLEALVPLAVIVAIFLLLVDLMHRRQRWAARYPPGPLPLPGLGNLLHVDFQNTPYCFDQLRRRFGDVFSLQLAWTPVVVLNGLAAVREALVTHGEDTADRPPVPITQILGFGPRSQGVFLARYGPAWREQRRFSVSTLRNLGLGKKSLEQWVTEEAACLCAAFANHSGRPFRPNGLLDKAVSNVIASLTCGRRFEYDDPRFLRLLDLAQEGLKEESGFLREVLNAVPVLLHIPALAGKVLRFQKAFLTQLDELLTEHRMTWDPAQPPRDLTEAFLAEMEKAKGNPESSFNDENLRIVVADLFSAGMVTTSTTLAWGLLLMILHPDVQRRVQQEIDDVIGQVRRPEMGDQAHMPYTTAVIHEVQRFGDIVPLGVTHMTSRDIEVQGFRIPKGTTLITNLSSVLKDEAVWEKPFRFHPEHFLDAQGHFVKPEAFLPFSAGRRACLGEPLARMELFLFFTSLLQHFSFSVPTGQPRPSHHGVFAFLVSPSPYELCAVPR
# Sequence of Cytochrome P450 2C19 (Homo sapiens) (P33261 whole entry, looked up): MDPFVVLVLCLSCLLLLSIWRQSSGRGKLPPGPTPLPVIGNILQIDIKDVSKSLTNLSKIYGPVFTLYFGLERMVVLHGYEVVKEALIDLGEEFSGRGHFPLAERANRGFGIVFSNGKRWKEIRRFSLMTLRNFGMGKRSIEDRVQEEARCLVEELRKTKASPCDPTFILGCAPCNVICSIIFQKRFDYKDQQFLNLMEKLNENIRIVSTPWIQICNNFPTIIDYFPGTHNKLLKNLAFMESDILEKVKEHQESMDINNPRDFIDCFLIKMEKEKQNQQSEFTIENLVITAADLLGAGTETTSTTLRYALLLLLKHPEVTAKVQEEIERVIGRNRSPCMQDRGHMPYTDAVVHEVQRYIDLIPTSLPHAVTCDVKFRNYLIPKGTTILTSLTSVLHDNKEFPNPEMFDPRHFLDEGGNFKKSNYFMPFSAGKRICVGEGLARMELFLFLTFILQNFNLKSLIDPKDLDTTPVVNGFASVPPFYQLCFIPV
# Sequence of Cytochrome P450 3A4 (Homo sapiens) (P08684 whole entry, looked up): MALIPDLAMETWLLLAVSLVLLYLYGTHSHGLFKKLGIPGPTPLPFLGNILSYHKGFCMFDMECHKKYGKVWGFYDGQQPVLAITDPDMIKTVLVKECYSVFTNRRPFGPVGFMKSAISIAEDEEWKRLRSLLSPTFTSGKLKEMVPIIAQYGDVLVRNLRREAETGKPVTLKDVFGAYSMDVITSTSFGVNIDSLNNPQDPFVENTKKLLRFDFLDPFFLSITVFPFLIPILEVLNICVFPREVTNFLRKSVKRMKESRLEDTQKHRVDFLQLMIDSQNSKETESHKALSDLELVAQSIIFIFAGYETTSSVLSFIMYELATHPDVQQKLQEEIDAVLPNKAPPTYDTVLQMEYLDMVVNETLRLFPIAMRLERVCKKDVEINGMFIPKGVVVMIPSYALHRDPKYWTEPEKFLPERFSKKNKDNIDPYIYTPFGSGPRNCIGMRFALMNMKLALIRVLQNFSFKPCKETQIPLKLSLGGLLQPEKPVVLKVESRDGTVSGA
# Sequence of Cytochrome P450 2C9 (Homo sapiens) (P11712 whole entry, looked up): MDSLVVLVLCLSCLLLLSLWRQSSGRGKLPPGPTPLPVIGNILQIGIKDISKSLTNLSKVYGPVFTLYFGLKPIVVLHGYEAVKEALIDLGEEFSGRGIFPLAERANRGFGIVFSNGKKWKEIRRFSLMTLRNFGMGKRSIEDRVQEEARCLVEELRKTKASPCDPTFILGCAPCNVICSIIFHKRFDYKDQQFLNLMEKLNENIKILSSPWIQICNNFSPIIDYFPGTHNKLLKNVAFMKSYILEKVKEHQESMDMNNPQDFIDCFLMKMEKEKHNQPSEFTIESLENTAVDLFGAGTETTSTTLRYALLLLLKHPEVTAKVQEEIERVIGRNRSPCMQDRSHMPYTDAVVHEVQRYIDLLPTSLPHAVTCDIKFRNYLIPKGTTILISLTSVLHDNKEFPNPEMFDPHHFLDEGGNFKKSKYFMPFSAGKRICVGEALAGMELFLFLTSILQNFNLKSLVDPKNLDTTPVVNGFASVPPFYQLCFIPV
# Sequence of ATP-dependent 6-phosphofructokinase (Trypanosoma brucei brucei) (O15648 whole entry, looked up): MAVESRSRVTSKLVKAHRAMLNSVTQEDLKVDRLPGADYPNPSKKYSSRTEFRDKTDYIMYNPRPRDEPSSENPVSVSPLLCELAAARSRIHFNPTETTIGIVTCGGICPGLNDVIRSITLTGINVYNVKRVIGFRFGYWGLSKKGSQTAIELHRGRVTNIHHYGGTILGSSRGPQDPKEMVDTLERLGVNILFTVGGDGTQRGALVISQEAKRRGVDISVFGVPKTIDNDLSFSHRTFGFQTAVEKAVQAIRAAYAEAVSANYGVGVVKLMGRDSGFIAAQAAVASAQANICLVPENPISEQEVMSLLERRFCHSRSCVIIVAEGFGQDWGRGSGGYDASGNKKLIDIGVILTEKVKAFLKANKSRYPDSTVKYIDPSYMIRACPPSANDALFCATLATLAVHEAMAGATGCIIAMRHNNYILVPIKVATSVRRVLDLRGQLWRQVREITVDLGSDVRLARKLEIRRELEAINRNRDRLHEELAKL
smiles,measurement,setting,value
O=C(c1cccc(F)c1)N1CCC2(CC1)CN(c1cccc(-c3ccccc3)c1)C2,Potency,[1],inactive
COc1cc(O)c2c(=O)cc(C)oc2c1CC=C(C)C,outcome,[2],inactive
same,outcome,[3],inactive
O=C(c1cccc(F)c1)N1CCC2(CCN(Cc3cc(C(F)(F)F)cc(C(F)(F)F)c3)CC2)CC1,Potency,[1],inactive
CC(C)=CCC1=C(O)c2ccccc2C(=O)C1=O,outcome,[2],inactive
same,outcome,[3],inactive
same,Potency,[4],inactive
Oc1ccc(/C=C\c2cc(O)cc(O)c2)cc1,outcome,[2],inactive
same,outcome,[3],inactive
same,outcome,[5],inactive
same,"activity, negative = inhibition",[6]; parasite line A,3.83% (inactive)
same,"activity, negative = inhibition",[6]; parasite line B,-0.952% (inactive)
same,Potency,[7],inactive
same,Potency,[8],inactive
same,Potency,[9],inactive
same,Potency,[10],inactive
same,Potency,[11],inactive
same,Potency,[12],inactive
same,Potency,[13],inactive
same,Potency,[14],inactive
same,Potency,[15],inactive
same,Potency,[16],inactive
CN(C)c1ncc2nc(-c3cccs3)c(=O)n(C[C@H]3CCCO3)c2n1,activation,[17],-3.72% (inactive)
O=c1c(-c2cc(F)cc(F)c2)nc2cnc(N3CCNCC3)nc2n1Cc1cccs1,Potency,[18],3.98 µM (active)
COCCn1c(=O)c(-c2cccs2)nc2cnc(N(C)C)nc21,Potency,[1],7.94 µM (active)
O=c1cnc2cnc(Oc3cccc(Cl)c3)nc2n1Cc1ccc(F)cc1,Potency,[18],7.94 µM (active)
FC(F)(F)c1ccccc1-c1nc(N2CCOCC2)c2ccccc2n1,activation,[17],9.18% (inactive)
COc1ccccc1CNc1ccnc(-c2ccc3c(c2)OCO3)n1,Potency,[1],1.58 µM (active)
same,Potency,[19],0.794 µM (active)
same,outcome,[2],inactive
same,outcome,[3],inactive
Cc1cccc(CNc2nc(-c3ccc4c(c3)OCO4)nc3ccccc23)c1,Potency,[20],3.16 µM (active)
same,activation,[17],6.93% (inactive)
CN(C)c1ncc2nc(-c3cccc(C#N)c3)c(=O)n(CCC#N)c2n1,Potency,[18],inactive
Cn1c(=O)c(-c2ccc(Cl)cc2)nc2cnc(Oc3cccc(Cl)c3)nc21,Potency,[1],inactive
Cn1cc(-c2nc3cnc(N4CCNCC4)nc3n(C)c2=O)c2ccccc21,Potency,[18],7.94 µM (active)
FC(F)(F)c1ccccc1-c1nc(NCCN2CCOCC2)c2ccccc2n1,Potency,[1],7.94 µM (active)
COCCNc1ncncc1-c1c(C)noc1C,"activity change, negative = inhibition",[18],23.1% [at 2.29 µM] (inactive)
same,Potency,[1],5.01 µM (active)
Cc1nc2cnc(N(C)C)nc2n(C2CC2)c1=O,activation,[17],9.86% (inactive)
Cc1noc(C)c1-c1cc(NCc2cccs2)ncn1,Potency,[20],inactive
CN1CCN(c2ncc3nc(-c4cc(F)cc(F)c4)c(=O)n(C)c3n2)CC1,Potency,[18],inactive
COc1cccc(-c2cncnc2NC2CCNCC2)c1,Potency,[20],inactive
COc1ccc(-c2nc3cnc(N4CCOCC4)nc3n(C[C@H]3CCCO3)c2=O)cc1,Potency,[18],inactive
COCCn1c(=O)c(-c2ccccc2)nc2cnc(OC)nc21,activation,[17],-14.2% (inactive)
FC(F)(F)c1ccccc1-c1nccc(NCc2cccs2)n1,Potency,[1],2 µM (active)
same,Potency,[20],2 µM (active)
Cn1c(=O)c(-c2cc(F)cc(F)c2)nc2cnc(N3CCOCC3)nc21,activation,[17],-3.42% (inactive)
COc1ccc(Oc2ncc3nc(C)c(=O)n(-c4ccccc4)c3n2)cc1,Potency,[1],5.01 µM (active)
Cc1noc(C)c1-c1cc(NC2CCNCC2)ncn1,"activity change, negative = inhibition",[18],23.1% [at 2.29 µM] (inactive)
same,Potency,[1],inactive
COc1ccc(CNc2ccnc(-c3ccc4c(c3)OCO4)n2)c(OC)c1,Potency,[20],2.51 µM (active)
Cc1ccccc1-c1cc(NCCN2CCOCC2)ncn1,Potency,[1],inactive
COc1ccccc1CCn1c(=O)c(-c2cccc(F)c2)nc2cncnc21,Potency,[18],2.51 µM (active)
same,Potency,[1],3.16 µM (active)
same,activation,[17],-1.08% (inactive)
FC(F)(F)c1ccccc1-c1cc(NCc2ccccc2)ncn1,Potency,[1],inactive
CN(C)c1ccc(-c2cc(Nc3ccc(F)cc3)ncn2)cc1,"activity change, negative = inhibition",[18],8.7% [at 2.29 µM] (inactive)
CCNc1ncc2ncc(=O)n(C3CC3)c2n1,Potency,[18],inactive
COCCn1c(=O)c(C)nc2cnc(N3CCN(C)CC3)nc21,Potency,[18],inactive
COc1ccc(Oc2ncc3nc(C)c(=O)n(C[C@H]4CCCO4)c3n2)cc1,Potency,[1],3.98 µM (active)
same,activation,[17],-5.29% (inactive)
N#Cc1cccc(-c2nc3cnc(Oc4cccc(Cl)c4)nc3n(C3CC3)c2=O)c1,Potency,[18],3.16 µM (active)
same,Potency,[1],inactive
CN1CCN(c2ncncc2-c2ccc(C(=O)N(C)C)cc2)CC1,Potency,[19],0.251 µM (active)
Cc1ccccc1-c1ccc2ncnc(NC3CC3)c2c1,Potency,[1],3.16 µM (active)
same,Potency,[19],7.94 µM (active)
same,Potency,[20],1.26 µM (active)
Cc1ccccc1-c1cncnc1NCc1ccccc1,Potency,[1],0.316 µM (active)
same,Potency,[20],2 µM (active)
